Source: PMC7862700, “An all-to-all approach to the identification of sequence-specific readers for epigenetic DNA modifications on cytosine”

Key:
Assay in all cases: DAPPL (digital affinity profiling via proximity ligation, sequencing); 10 mM Tris-HCl pH 7.5, 50 mM NaCl, 1 mM DTT, 4% glycerol, room temperature, 30 min; GST-TFs on glutathione beads, 16-mer random dsDNA library, 0.1% formaldehyde crosslink after washing; high values mean tight binding
Conditions in all cases: protein: recombinant; tags: N-terminal GST; dsDNA, one strand shown
ELK1 = biological target: T1, ELK1 (Homo sapiens, UniProt P19419 1-428)
T1 sequence: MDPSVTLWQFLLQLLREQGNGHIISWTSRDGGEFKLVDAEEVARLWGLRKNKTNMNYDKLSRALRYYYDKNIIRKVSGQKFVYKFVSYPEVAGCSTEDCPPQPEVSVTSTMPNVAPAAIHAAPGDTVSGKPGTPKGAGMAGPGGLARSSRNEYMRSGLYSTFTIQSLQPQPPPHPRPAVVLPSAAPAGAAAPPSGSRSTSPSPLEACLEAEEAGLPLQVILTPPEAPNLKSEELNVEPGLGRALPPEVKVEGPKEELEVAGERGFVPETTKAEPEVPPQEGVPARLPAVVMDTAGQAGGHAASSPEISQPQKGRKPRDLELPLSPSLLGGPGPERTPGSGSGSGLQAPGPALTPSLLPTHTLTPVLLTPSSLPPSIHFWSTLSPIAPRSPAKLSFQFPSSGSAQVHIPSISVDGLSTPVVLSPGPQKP
In short: (§1)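 GST fusions of human transcription factors were expressed in yeast and captured with glutathione beads. Once given DNA barcodes and pooled alongside a tag-only sample, they were incubated for 30 min at room temperature with 200 nmole of a random double-stranded 16-mer DNA library in Tris/NaCl/DTT/glycerol buffer, then washed, crosslinked (0.1% formaldehyde), proximity-ligated, PCR-amplified and sequenced on an Illumina NextSeq500. The binding signal of each hexamer is its read frequency for a factor divided by its frequency for the tag-only sample.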

GABPA = biological target: T2, GABPA (Homo sapiens, UniProt Q06546 1-454)
T2 sequence: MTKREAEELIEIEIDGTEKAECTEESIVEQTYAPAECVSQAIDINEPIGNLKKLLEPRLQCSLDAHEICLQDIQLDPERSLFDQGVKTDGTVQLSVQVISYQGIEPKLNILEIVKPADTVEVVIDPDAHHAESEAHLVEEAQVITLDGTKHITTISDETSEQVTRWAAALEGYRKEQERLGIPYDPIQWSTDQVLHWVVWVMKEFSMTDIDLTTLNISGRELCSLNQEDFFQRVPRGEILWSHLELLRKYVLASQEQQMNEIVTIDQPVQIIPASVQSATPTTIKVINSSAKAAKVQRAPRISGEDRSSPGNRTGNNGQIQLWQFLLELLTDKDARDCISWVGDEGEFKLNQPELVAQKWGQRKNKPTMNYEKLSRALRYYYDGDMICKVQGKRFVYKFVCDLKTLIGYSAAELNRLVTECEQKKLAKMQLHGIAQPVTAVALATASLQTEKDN
In short: as §1

ERG = biological target: T3, ERG (Homo sapiens, UniProt P11308 1-479)
T3 sequence: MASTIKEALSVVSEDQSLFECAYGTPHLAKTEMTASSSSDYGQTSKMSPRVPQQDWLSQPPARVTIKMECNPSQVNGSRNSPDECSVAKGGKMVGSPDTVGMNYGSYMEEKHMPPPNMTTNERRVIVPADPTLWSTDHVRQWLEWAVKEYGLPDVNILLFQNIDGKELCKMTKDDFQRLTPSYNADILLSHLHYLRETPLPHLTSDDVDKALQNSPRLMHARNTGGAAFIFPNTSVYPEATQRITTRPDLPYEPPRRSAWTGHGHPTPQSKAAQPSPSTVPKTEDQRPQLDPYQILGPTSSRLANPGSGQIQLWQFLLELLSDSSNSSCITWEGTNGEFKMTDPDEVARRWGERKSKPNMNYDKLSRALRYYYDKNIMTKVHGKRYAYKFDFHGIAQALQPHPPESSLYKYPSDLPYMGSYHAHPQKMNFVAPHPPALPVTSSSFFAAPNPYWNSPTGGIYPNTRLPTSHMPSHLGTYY
In short: as §1

ELF1 = ELF1 (Homo sapiens, UniProt P32519 1-619)
Sequence of ELF1 (P32519 whole entry): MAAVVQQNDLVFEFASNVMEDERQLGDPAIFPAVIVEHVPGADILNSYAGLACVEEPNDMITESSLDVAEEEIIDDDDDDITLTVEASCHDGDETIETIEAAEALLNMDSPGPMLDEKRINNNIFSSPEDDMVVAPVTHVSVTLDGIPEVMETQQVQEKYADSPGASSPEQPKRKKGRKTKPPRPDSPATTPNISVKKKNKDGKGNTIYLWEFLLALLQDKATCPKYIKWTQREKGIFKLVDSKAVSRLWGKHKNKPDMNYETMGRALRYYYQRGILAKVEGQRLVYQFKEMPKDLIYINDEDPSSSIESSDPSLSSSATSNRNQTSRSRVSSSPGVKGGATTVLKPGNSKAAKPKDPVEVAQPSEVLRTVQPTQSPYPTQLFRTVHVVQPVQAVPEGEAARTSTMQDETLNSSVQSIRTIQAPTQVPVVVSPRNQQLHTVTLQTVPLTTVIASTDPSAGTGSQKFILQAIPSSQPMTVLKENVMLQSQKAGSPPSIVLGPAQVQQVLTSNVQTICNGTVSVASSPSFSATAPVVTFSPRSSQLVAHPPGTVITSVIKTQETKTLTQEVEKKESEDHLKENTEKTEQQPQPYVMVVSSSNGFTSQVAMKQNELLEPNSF
In short: as §1

EHF = biological target: T4, EHF (Homo sapiens, UniProt Q9NZC4 1-300)
T4 sequence: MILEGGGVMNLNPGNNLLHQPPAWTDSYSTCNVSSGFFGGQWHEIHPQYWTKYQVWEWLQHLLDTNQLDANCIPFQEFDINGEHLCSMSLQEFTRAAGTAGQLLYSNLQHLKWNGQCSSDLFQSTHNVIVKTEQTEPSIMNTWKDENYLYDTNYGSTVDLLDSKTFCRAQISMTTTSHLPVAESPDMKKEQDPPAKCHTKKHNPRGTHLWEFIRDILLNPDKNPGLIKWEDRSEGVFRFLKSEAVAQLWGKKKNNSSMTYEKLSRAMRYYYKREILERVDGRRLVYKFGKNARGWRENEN
In short: as §1

SPIB = SPIB (Homo sapiens, UniProt Q01892 1-262)
Sequence of SPIB (Q01892 whole entry): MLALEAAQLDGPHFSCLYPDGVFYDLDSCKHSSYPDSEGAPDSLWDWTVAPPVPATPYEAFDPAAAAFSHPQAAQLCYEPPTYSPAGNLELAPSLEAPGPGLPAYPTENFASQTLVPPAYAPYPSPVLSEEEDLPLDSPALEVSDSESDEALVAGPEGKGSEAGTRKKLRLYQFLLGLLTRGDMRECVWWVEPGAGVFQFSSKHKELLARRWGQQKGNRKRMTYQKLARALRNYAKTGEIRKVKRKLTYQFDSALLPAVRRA
In short: as §1

ELK3 = biological target: T5, ELK3 (Homo sapiens, UniProt P41970 1-407)
T5 sequence: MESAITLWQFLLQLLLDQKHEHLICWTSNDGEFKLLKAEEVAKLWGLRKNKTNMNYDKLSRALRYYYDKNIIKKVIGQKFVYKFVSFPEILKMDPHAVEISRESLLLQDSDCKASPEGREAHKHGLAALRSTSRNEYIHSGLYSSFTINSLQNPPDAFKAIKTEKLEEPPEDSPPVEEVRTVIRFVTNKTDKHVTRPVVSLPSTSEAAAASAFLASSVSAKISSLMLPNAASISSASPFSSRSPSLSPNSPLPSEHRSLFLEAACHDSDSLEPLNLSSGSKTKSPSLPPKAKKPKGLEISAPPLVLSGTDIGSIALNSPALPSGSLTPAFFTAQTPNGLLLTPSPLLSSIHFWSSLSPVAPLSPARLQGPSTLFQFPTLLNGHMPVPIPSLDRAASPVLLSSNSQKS
In short: as §1

SPIC = biological target: T6, SPIC (Homo sapiens, UniProt Q8N5J4 1-248)
T6 sequence: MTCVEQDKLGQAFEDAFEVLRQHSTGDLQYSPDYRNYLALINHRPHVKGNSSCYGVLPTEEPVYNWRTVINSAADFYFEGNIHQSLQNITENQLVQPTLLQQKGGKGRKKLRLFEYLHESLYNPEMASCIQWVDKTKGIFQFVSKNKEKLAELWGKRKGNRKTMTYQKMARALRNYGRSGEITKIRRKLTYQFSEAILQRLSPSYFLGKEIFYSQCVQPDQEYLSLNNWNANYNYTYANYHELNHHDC
In short: as §1

ELF4 = ELF4 (Homo sapiens, UniProt Q99607 1-663)
Sequence of ELF4 (Q99607 whole entry): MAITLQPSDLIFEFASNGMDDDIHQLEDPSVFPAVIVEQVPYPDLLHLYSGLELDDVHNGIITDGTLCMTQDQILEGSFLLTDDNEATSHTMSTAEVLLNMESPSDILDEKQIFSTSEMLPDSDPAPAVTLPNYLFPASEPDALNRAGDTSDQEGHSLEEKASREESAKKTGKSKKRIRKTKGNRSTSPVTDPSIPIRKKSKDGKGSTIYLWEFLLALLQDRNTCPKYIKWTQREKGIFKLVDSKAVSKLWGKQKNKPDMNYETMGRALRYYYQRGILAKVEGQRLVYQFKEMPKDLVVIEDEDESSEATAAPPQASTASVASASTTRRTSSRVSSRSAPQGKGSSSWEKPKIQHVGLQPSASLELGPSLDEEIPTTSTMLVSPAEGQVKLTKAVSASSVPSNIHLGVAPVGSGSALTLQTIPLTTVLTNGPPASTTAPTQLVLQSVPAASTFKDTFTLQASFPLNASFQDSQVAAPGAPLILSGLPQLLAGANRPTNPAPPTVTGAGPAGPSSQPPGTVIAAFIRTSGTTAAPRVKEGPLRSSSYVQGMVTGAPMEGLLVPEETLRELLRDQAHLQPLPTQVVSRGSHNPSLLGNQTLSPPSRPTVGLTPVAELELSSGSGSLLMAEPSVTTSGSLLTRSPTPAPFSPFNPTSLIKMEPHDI
In short: as §1

With CGTTTA the binding signal (ELK1) was 1.08 fold enrichment (6-mer frequency, TF over GST control), the binding signal (GABPA) was 1.13 fold enrichment (6-mer frequency, TF over GST control) and the binding signal (ERG) was 1.05 fold enrichment (6-mer frequency, TF over GST control). For the same sequence, the binding signal (ELF1) was 1.06 fold enrichment (6-mer frequency, TF over GST control), the binding signal (EHF) was 1.06 fold enrichment (6-mer frequency, TF over GST control) and the binding signal (SPIB) was 1.11 fold enrichment (6-mer frequency, TF over GST control). The binding signal (ELK3) was 1.12 fold enrichment (6-mer frequency, TF over GST control), the binding signal (SPIC) was 1.03 fold enrichment (6-mer frequency, TF over GST control) and the binding signal (ELF4) was 1.07 fold enrichment (6-mer frequency, TF over GST control).
